Data: PubChem BioAssay (NCI)
The panel holds about 83,000 compounds, 20% with a hit somewhere; the sample as a whole holds those more often.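 A percent growth of 40 corresponds to 60% growth inhibition; 0 means no net growth; -100 means all cells died. Active threshold: below 10.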 Unmarked numbers belong to inactive results. Active and inactive are the calls of the source.

What was measured:
Assay in all cases: NCI-60 one-dose screen, 48 h (100 = growth as untreated, 0 = no growth, -100 = all killed)
[1] = test system: RPMI-8226 leukemia; conditions: 10 µM unless noted
[2] = test system: OVCAR-8 ovarian; conditions: 10 µM unless noted
[3] = test system: OVCAR-5 ovarian; conditions: 10 µM unless noted
[4] = test system: OVCAR-4 ovarian; conditions: 10 µM unless noted
[5] = test system: IGROV1 ovarian; conditions: 10 µM unless noted
[6] = test system: OVCAR-3 ovarian; conditions: 10 µM unless noted
[7] = test system: HS 578T breast; conditions: 10 µM unless noted
[8] = test system: NCI/ADR-RES ovarian; conditions: 10 µM unless noted
[9] = test system: T-47D breast; conditions: 10 µM unless noted
[10] = test system: BT-549 breast; conditions: 10 µM unless noted
[11] = test system: MDA-MB-435 melanoma; conditions: 10 µM unless noted
[12] = test system: SW-620 colon; conditions: 10 µM unless noted
[13] = test system: MCF7 breast; conditions: 10 µM
[14] = test system: HCT-116 colon; conditions: 10 µM unless noted
[15] = test system: HCC-2998 colon; conditions: 10 µM unless noted
[16] = test system: KM12 colon; conditions: 10 µM unless noted

| Structure (SMILES) | growth [1] | growth [2] | growth [3] | growth [4] | growth [5] | growth [6] | growth [7] | growth [8] | growth [9] | growth [10] | growth [11] | growth [12] | growth [13] | growth [14] | growth [15] | growth [16] |
| --- | --- | --- | --- | --- | --- | --- | --- | --- | --- | --- | --- | --- | --- | --- | --- | --- |
| Cc1ccc2sc3c(NCCCNCCO)nc4ccccc4c3c(=O)c2c1 | -16.5% (active) | 22.4% | 90.7% | 60.4% | 48.8% | 26.6% | 44.2% | 72.6% | -39.5% (active) | 90.2% | -80% (active) | -78.2% (active) | -78.8% (active) | -67% (active) | -75.5% (active) | -50.4% (active) |
| COC(=O)/C(CCC=C(C)C)=C1\[C@@H](OC(C)=O)C[C@@]2(C)[C@H]1C[C@@H](O)[C@H]1[C@@]3(C)CC[C@H](NC(=O)c4cnccn4)[C@@H](C)[C@@H]3CC[C@@]12C | 75.8% | 92.5% | 109% | 98.4% | 107% | 108% | 96.4% | 99.4% | 87.4% | 100% | 103% | 104% | 96% | 93.1% | 104% | 102% |
| CN1C(=O)N(C)C2Nn3c(s/c(=C\c4ccc(Cl)cc4Cl)c3=O)=NC21 (stereo not drawn) | 80.2% | 69.3% | 63.5% | 67.6% | 60.5% | 30.7% | 66.9% | 35.6% | 69.7% | 93.9% | 8.74% (active) | 63.1% | 45.4% | 43.9% | 86.5% | 28.7% |
| Cc1c(-c2csc(-n3nc(C(F)(F)F)cc3C(F)(F)F)n2)no[n+]1[O-] | 97.2% | 99.2% | 99.2% | 87.4% | 102% | 114% | 98.2% | 105% | 87.5% | 102% | 99.2% | 104% | 85.1% | 93.1% | 112% | 104% |
| COC(=O)/C(CCC=C(C)C)=C1\[C@@H](OC(C)=O)C[C@@]2(C)[C@H]1C[C@@H](O)[C@H]1[C@@]3(C)CC[C@H](NCCO)[C@@H](C)[C@@H]3CC[C@@]12C | 101% | 101% | 104% | 107% | 99.4% | 105% | 93.3% | 101% | 103% | 114% | 98.9% | 97% | 98.8% | 105% | 106% | 103% |
| COc1cc(/C(C#N)=C/c2nc3c(N4CCOCC4)nc(Cl)nc3n2C)cc(OC)c1OC | 7.11% (active) | 21.8% | 34.6% | 21.9% | 8.43% (active) | 0.593% (active) | 0.385% (active) | 8.53% (active) | 33.9% | 20.7% | -48.5% (active) | 19.8% | 6.74% (active) | 4.75% (active) | 7.16% (active) | 1.09% (active) |
| c1ccc2c(c1)oc1cc3sccc3nc12 | 99.4% | 101% | 109% | 102% | 95.8% | 107% | 101% | 102% | 101% | 89.5% | 99.7% | 96.6% | 99.8% | 96.7% | 118% | 108% |
| Cc1ccc2cccc(Oc3ccc(Nc4ncnc5onc(-c6ccccc6)c45)cc3)c2n1 | 111% | 91% | 94.6% | 71.9% | 77.2% | 93.8% | 89.4% | 87.3% | 65.2% | 93.3% | 79.9% | 87% | 79.5% | 58.5% | 100% | 63.8% |
| O=C(c1nc2ccccc2[nH]1)C1[C@@H](c2cccc(O)c2)C2CC3CCCCC3N2[C@@]12C(=O)Nc1cc(Cl)ccc12 (stereo partly drawn) | 4.43% (active) | 52.5% | 69.3% | 34.4% | 38.8% | 42.5% | 57.1% | 85.2% | 34.3% | 62.5% | 29.3% | 39.3% | 18.9% | 31.5% | 33.8% | 34.9% |
| CCCN1C(=O)N(CCC)C2C1NN=c1s/c(=C3\C(=O)N(C(C)C)c4ccccc43)c(=O)n12 (stereo not drawn) | 61.2% | 58.4% | 76% | 42.9% | 41.5% | -15% (active) | 30.3% | 44.5% | 28.1% | 47.7% | -7.13% (active) | 35.9% | 15.4% | 20% | 65.3% | 26.9% |
| COc1cccc(/C(C#N)=C/c2nc3c(N4CCOCC4)nc(Cl)nc3n2C)c1 | -23.5% (active) | 9.5% (active) | -37.6% (active) | -65.9% (active) | -29.8% (active) | -78.7% (active) | -7.18% (active) | 25.9% | -44.5% (active) | -77% (active) | -80.2% (active) | -72% (active) | -44.1% (active) | -72.9% (active) | 20% | 16.2% |
| COc1ccc2occ(C3=C(c4c[nH]c5ccccc45)C(=O)NC3=O)c2c1 | 53% | 63.9% | 68.6% | -24.3% (active) | 41.5% | 26.8% | 33.9% | 20.5% | 57% | 35.7% | 1.76% (active) | 22.6% | 21.6% | 26.5% | 74.5% | 20.8% |
| O=C(Cn1cc(COc2ncnc3c2cnn3-c2ccccc2)nn1)Nc1ccccn1 | 84.4% | 92.5% | 93.7% | 92.7% | 95.4% | 100% | 88.3% | 91.5% | 80.9% | 94% | 98% | 102% | 90.4% | 98.2% | 120% | 100% |
| O=C(NCc1ccco1)C1CN(c2ccc(Cl)cc2)N(c2ccc(Cl)cc2)C1=O (stereo not drawn) | 48% | 66.4% | 82.2% | 57.7% | 46.3% | 3.64% (active) | 36.7% | 24.3% | 43.2% | 51.9% | -32.5% (active) | 28.6% | 14.2% | 21.9% | 76.1% | 22.3% |
| S=C1NC2(c3ccccc3)CCC(=S)N2c2ccccc21 (stereo not drawn) | 103% | 100% | 103% | 105% | 106% | 119% | 101% | 109% | 106% | 107% | 101% | 108% | 108% | 103% | 127% | 108% |
| CNCCNc1nc2ccccc2c2c(=O)c3cccc(OC)c3sc12 | -31.4% (active) | 23.7% | 47.3% | 22.8% | 29.7% | 29.4% | 40.8% | 37.5% | 54.4% | 73.1% | -72.7% (active) | -80.1% (active) | -67.5% (active) | -68.2% (active) | -52.3% (active) | -47.9% (active) |
| CCN1C(=O)N(c2ccccc2)C2Nn3c(s/c(=C4\C(=O)N(C(C)C)c5ccccc54)c3=O)=NC21 (stereo not drawn) | 97.7% | 103% | 102% | 105% | 99.6% | 117% | 99.7% | 109% | 102% | 107% | 99.7% | 98.7% | 98.8% | 105% | 112% | 105% |
| O=c1oc2ccc(Br)cc2c(=O)n1-c1ccc(Br)cc1F | -13.8% (active) | 12.3% | 18.8% | 10.4% | 9.59% (active) | 8.18% (active) | -5.29% (active) | 2.87% (active) | -1.51% (active) | -19.4% (active) | -8.23% (active) | 5.96% (active) | 0.224% (active) | -40.2% (active) | 1.75% (active) | -20% (active) |
